Measurements reported in PubChem BioAssay (NCATS).
“And” between values parts separate entries of the source, which are not always exact repeats. Identical values can stand only once. Records with an inconclusive call do not appear. Values without a mark were called inactive. Calls follow the shape of the full dose curve.

What follows are compounds tested against Bile acid receptor (Homo sapiens) (UniProt Q96RI1) (assay: qHTS assay for small molecule agonists of farnesoid X receptor signaling (AID 588527;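 also: series mostly up to about 77 µM; 0% = vehicle basal and 100% = reference agonist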)). Conditions: HEK293T FXR-UAS-bla, beta-lactamase ratio, 16 h; activation: active compounds read high.
Bile acid receptor (Homo sapiens), sequence (Q96RI1 whole entry, looked up): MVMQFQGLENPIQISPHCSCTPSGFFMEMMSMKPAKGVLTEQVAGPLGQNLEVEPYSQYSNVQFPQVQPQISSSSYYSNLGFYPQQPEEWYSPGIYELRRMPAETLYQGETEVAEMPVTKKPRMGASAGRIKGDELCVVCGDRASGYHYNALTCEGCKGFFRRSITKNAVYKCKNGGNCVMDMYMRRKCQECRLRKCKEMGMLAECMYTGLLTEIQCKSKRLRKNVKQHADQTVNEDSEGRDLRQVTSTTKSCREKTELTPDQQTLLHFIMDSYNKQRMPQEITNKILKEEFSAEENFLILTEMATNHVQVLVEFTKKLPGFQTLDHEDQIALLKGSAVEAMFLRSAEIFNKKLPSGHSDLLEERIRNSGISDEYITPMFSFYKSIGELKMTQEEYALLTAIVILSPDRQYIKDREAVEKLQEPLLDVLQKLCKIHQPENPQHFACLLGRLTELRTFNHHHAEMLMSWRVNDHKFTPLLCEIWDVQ
Excerpt: NIH Chemical Genomics Center [NCGC] U.S. Environmental Protection Agency [EPA] National Institutes of Environmental Health Sciences [NIEHS] National Toxicology Program [NTP] NCGC Assay Overview The farnesoid-X-receptor (FXR), a nuclear hormone receptor is highly expressed in liver, intestine, kidney and adrenal cortex. Natural ligands of FXR are the bile acids (Cholic acid, Chenodeoxy cholic acid etc). It is an important regulator of diverse metabolic pathways, including the bile acid homeostasis, lipid and glucose metabolisms. FXR regulates the expression of target genes by binding either as a monomer or as a heterodimer with RXR (retinoid X receptor). As FXR regulates a large number of target genes involved in bile acid, lipoprotein and glucose metabolisms, it is a potential pharmacological target for bile acid and lipid disorders. Thus screening environmental chemicals on FXR signaling can be used for the studies focused on metabolic syndrome, hepatic and intestinal toxicity etc.
NCGC Assay Protocol Summary Using a beta-lactamase reporter-gene under control of Farnesoid X receptor (FXR) response element, a cell-based assay [GeneBLAzer FXR-UAS-bla assay developed by Invitrogen] was used to measure FXR ligands signaling. GeneBLAzer FXR-UAS-bla HEK293T cells were used with assay medium containing 10% dialyzed FBS. The assay was performed in clear bottom black Greiner 1536-well plates. Chenodeoxycholic acid and Guggulsterone were used in the screen as agonist and antagonist positive controls respectively. Library compounds were measured for their ability to stimulate the reporter gene activity. Compounds were screened in a titration series in 1536-well format. […] Data was normalized relative to Chenodeoxycholic acid control (100 uM, 100%), and DMSO only wells (basal, 0%). Concentration-response titration points for each compound were fitted to the Hill equation yielding concentrations of half-maximal stimulation (EC50) and maximal response (efficacy) values. qHTS protocol for FXR beta-lactamase assay in agonist mode [Step] [Parameter] [Value] [Description] 1. Reagent; 6 uL; 5000 cells/well 2. Incubation; 37 C for 5-7 hrs 3. Compounds; 23 nL; 0.59 nM to 92 uM 4. Controls (Chenodeoxycholic acid); 23 nL, - One column with dose response, start 200 uM, 1:2 dilutions in duplicates - Final concentrations of 100 uM and 60 uM in two columns 5. Incubation; 37 C for 16 hrs 6. Detection reagent; 1 uL of CCF4-dye 7. Incubation; RT for 2 hrs 8. Detection; Fluorescence; Envision plate reader
Work on `CC(C=CC1=C(C)CCCC1(C)C)=CC=CC(C)=CC(=O)Nc1ccc(O)cc1` yielded an activation of 2.75%. Compound `CCCCC(CC)CO` (stereo not given) has an activation of -0.465%. With `COC(=O)c1ccc(C)cc1` the activation was -0.0429%. `CC=O` showed an activation of -1.84%. For `c1ccc2c(c1)ccc1ccccc12`, the activation was -5.28% and 1.03%. Work on `Cc1ccc(C)c2ccccc12` yielded an activation of -1.23%. In the case of `CC(C)COC(=O)c1ccccc1C(=O)OCC(C)C`, the activation is reported as -1.69%. `Oc1c(Cl)c(Cl)c(Cl)c(Cl)c1Cl` was tested, and the activation was 0.631% and 4.93%. For `CCOP(=S)(OCC)SCSCC`, the activation was 1.79%. For `COC(=O)c1ccccc1C(=O)OC`, the activation was -0.299% and -2.92%. In the case of `O=C(O)c1cc(O)c2ccccc2c1O`, the activation is reported as 1.64%. `COCCOCCOCCOC` was tested, and the activation was 4.16%. Compound `Cc1cc(O)c2c(c1)C(=O)c1cccc(O)c1C2=O` has an activation of -2.98%. In the case of `CCCC/C=C\CCCCCCCCCC=O`, the activation is reported as -2.92%. Work on `CC(=O)c1ccccn1` yielded an activation of -4.62%. For `O=C(Nc1ccccc1)c1cc([N+](=O)[O-])ccc1Cl`, the activation was -1.48%. `O=C(O)CCCc1c[nH]c2ccccc12` showed an activation of -2.14%. Work on `Cc1ccc2cc3c(ccc4ccccc43)c3c2c1CC3` yielded an activation of 2.18%. With `CS(C)=O` the activation was -2.1%. `O=C1c2cccc(O)c2C(=O)c2c(O)cc(CO)cc21` showed an activation of 4.08%. For `C=CC(C)(O)CCC=C(C)C` (stereo not given), the activation was -2.97% and 2.71%. For `O=c1c(-c2ccc(O)cc2)coc2cc(O)ccc12`, the activation was 2% and 3.27%. Work on `CC(=O)C(C)=O` yielded an activation of 0.539%. Compound `CCCCCCCCCCCCCCCCCC(N)=O` has an activation of 1.8%. In the case of `CC(C)NCC(O)COc1cccc2ccccc12` (stereo not given), the activation is reported as 0.153% and 4.79%. In the case of `CCCCOP(=O)(O)OCCCC`, the activation is reported as 1.99%. `O=C(/C=C/C=C/c1ccc2c(c1)OCO2)N1CCCCC1` was tested, and the activation was 4.73%. `CCCc1c(OCCCOc2ccc(OCC(=O)O)cc2)ccc(C(C)=O)c1O` gave an activation of 3%. `C/C=C/C=C/CCCCCCCO` showed an activation of -0.999%. `N[C@@H](Cc1ccc(O)c(O)c1)C(=O)O` showed an activation of 1.53%. `CC(=O)/C=C/C1C(C)=CCCC1(C)C` (stereo not given) was tested, and the activation was 2.64%. In the case of `CCCCCCC(=O)O`, the activation is reported as -0.812%. With `NCCO/C=C/[C@H](N)C(=O)O` the activation was 4.46%. `CCCc1c(-c2ccc(O)cc2)nn(-c2ccc(O)cc2)c1-c1ccc(O)cc1` was tested, and the activation was 1.37%. With `Nc1nc(N)c2nc(CNc3ccc(C(=O)NC(CCC(=O)O)C(=O)O)cc3)cnc2n1` (stereo not given) the activation was 1.76%. `C=CCOC(=O)c1ccccc1C(=O)OCC=C` was tested, and the activation was -3.26% and 2.9%. `CCC(=O)OCCc1ccccc1` gave an activation of 0.429%. Compound `O=c1c(O)c(-c2ccc(O)cc2O)oc2cc(O)cc(O)c12` has an activation of -2.26%. In the case of `COC(=O)CCCC(=O)OC`, the activation is reported as -3.54%. Work on `COC(=O)CCC(=O)OC` yielded an activation of 2.67%.
